Results filed as inconclusive are left out. Unmarked numbers belong to inactive results. Active and inactive are the calls of the source. The call rests on the fitted dose curve; in most records, active means well fitted inhibition curve with a large enough effect; inconclusive means small, poorly fitted or top-dose-only effect; inactive means flat fitted curve, though single readings scatter. Where a SMILES comes first, the peptide text is derived from it. Bridges are numbered along the chain shown (N, C = ends). [ ]: non-standard residue; d: D form. NMeY = CN[CH](Cc1ccc(O)cc1)C(=O)O
The molecules below were run on KB-3-1 (assay: Cytotoxic Profiling of Annotated Libraries Using Quantitative High-Throughput Screening (AID 1296008; further: nearly all actives have a fitted effect of over 60% in size)). Conditions: Five cell lines viability, CellTiter-Glo ATP luminescence, 48-72 h; max response: hits give low values.
Summary of the method: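 Cells exposed to compounds for 48 or 72 hr at 37 degrees Celsius. Viability read as ATP-coupled luminescence with CellTiter-Glo after 10 min at room temperature.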
On the % scale 0 is the no-effect control and ±100 the full control effect; potency means the concentration at half of the fitted maximal effect.

Row | SMILES | outcome | Potency | max response
1 | COc1cc2c(c(OC)c1CC=C(C)C)C[C@H](c1ccc(O)cc1O)CO2 | inactive | – | –
2 | COc1cc(OC)c(/C=C/S(=O)(=O)Cc2ccc(OC)c(NCC(=O)O)c2)c(OC)c1 | – | 206 nM (active) | –
3 | COc1c2cc(c(O)c1OC)-c1cc(ccc1O)CCC(O)CCCC2 (centres undefined) | inactive | – | –
4 | COc1ccc([C@@]2(O)c3c(ccc(CC=C(C)C)c3O)NC(=O)[C@@H]2OC)cc1 | – | – | 8.3%
5 | C[C@@H]1CC[C@]2(C(=O)O[C@@H]3O[C@H](CO)[C@@H](O)[C@H](O)[C@H]3O)CC[C@]3(C)C(=CCC4[C@@]5(C)C[C@@H](O)[C@H](O)[C@](C)(C(=O)O)C5CC[C@]43C)[C@@H]2[C@]1(C)O (some centres undefined) | – | – | 5.29%
6 | COc1ccc(-c2cnc3ccc(NCc4ccc(S(N)(=O)=O)cc4)nn23)cc1OC | – | – | -8.36%
7 | C[C@@]12CC[C@@H]3[C@@](CC[C@H]4[C@@]3(C)CCC[C@@]4(C)C(=O)O)(CC1=O)C2 | – | – | 1.35%
8 | C=C(C(=O)O)C1CCC2(C)CCCC(C)(O)C2C1 (centres undefined) | inactive | – | –
9 | CC1=CC(=O)CC(C)(C)[C@H]1/C=C/C(CO)O[C@@H]1O[C@H](CO)[C@@H](O)[C@H](O)[C@H]1O (some centres undefined) | inactive | – | –
10 | O=C(O[C@H]1[C@@H]2C=CO[C@@H](O[C@@H]3O[C@H](CO)[C@@H](O)[C@H](O)[C@H]3O)[C@@H]2[C@@]2(CO)O[C@@H]12)c1ccccc1 | inactive | – | –
11 | CN1CCN(C(=O)c2ccc3cc(CCNc4ncnc5ccc(C#N)cc45)ccc3c2)CC1 | – | – | -26.4%
12 | Nc1nc2c(c(N3CCNCC3)n1)CCC1=C2[C@@H]2CCCC[C@@H]2O1 | – | – | -5.74%
13 | C=CC1C(OC2OC(CO)C(O)C(O)C2O)OC=C(C(=O)OC)C1CC(=O)OCC1C(C)C(O)CC1C(CO)COC(=O)CC1C(C(=O)O)=COC(OC2OC(CO)C(O)C(O)C2O)/C1=C\C (centres undefined) | inactive | – | –
14 | Oc1ccc2nc(CN3CCC(Cc4ccccc4F)CC3)[nH]c2c1 | – | – | -7.21%
15 | Cc1noc(=O)c2ccc(NC(=O)C(O)(CC(C)(C)c3cccc4c3OCC4)C(F)(F)F)cc12 (centres undefined) | inactive | – | –
16 | CC(C)S(=O)(=O)N[C@H]1CCOC[C@@H]1c1ccc(-c2ccc(C#N)s2)cc1 | inactive | – | –
17 | C=C(C(=O)O)[C@H]1C[C@]2(C)[C@@H](O)CC[C@]23O[C@H]1C[C@@H]3C | inactive | – | –
18 | O=C(O)CCCCCC[C@H]1C(=O)NC(=O)N1CC[C@@H](O)C1CCCCC1 | inactive | – | –
19 | COc1cc(C(=O)OC[C@H]2O[C@@H](Oc3ccccc3/C=C/C(=O)O)[C@H](O)[C@@H](O)[C@@H]2O)cc(OC)c1OC | – | – | 5.09%
20 | C=CC(C)(C)c1[nH]c2cc3c(cc2c1CC1NC(=O)C2=CCCN2C1=O)C=CC(C)(C)O3 (centres undefined) | inactive | – | –

Row | SMILES | outcome | Potency | max response
21 | C/C=C/C=C/C(O)=C1\C(=O)[C@]2(C)C3C(C(=O)CC/C=C/C)=C(O)C4(C)C1[C@]1(C)O[C@@]4(O)[C@@]3(C)O[C@@]12O | – | – | 8.54%
22 | COc1ncc2cc(C(=O)Nc3cc(C(=O)NCc4cccc(Cl)c4)ccc3Cl)c(=O)[nH]c2n1 | – | 4110 nM (active) | –
23 | CC(=O)O[C@H]1CC[C@@]2(C)C(CC[C@@H](C)[C@]23Cc2c(O)cc4c(c2O3)CN([C@@H](CCC(=O)O)C(=O)O)C4=O)C1(C)C (some centres undefined) | inactive | – | –
24 | N#Cc1cc(F)cc(-c2nc(-c3ccccn3)no2)c1 | – | – | -6.38%
25 | CC1=C2C(O)C(=O)OC(c3ccoc3)C2(C)CCC1O (centres undefined) | inactive | – | –
26 | CC1=CC(=O)[C@]2(O[C@@H]3O[C@@H](C)[C@H](O)[C@@H](O)[C@H]3OC(=O)/C=C/c3ccccc3)C=CO[C@@H](O[C@@H]3O[C@H](CO)[C@@H](O)[C@H](O)[C@H]3O)[C@H]12 | – | – | 8.78%
27 | OCc1ccc(O[C@@H]2O[C@H](CO)[C@@H](O)[C@H](O)[C@H]2O)cc1 | – | – | -3.37%
28 | Cc1cc(C)c(CNC(=O)c2cc(-c3ccc(CN4CCOCC4)cc3)cc3c2cnn3C2CCCC2)c(=O)[nH]1 | – | – | 8.22%
29 | CC1(C)CC[C@]2(C(=O)O[C@@H]3O[C@H](CO)[C@@H](O)[C@H](O)[C@H]3O)CC[C@]3(C)C(=CCC4[C@@]5(C)CC[C@H](O[C@@H]6O[C@H](C(=O)O)[C@@H](O)[C@H](O)[C@H]6O)C(C)(C)C5CC[C@]43C)C2C1 (some centres undefined) | – | – | 6.58%
30 | COC(=O)C12C(=O)C(C)=C(O)C1(C)C(C)=CC1C3(CO)CCC(O)C(C)(C)C3CCC12C (centres undefined) | – | – | -2.12%
31 | CCC(C)C1NC(=O)C2CCCN2C(=O)C(NC(C)=O)C(C)OC(=O)C(Cc2ccc(OC)cc2)N(C)C(=O)C2CCCN2C(=O)C(C(C)C)NC1=O (centres undefined) (Ac-TPIVP[NMeY](Me); ester 1-C; configuration not given here) | – | – | -2.69%
32 | O=C1NC(Cc2c[nH]c3ccccc23)C(=O)NC1Cc1cnc[nH]1 (centres undefined) | inactive | – | –
33 | Cc1cc(NC(=O)Nc2ccc(F)c(F)c2)n(-c2ccccc2)n1 | – | – | 4.72%
34 | CC1(C)CCCC2(C)C1CC(=O)C13CC(CCC12)C(O)(CO)C3 (centres undefined) | – | – | 8.26%
35 | COc1cc(/C=C/C=O)cc(OC)c1O[C@@H]1O[C@H](CO)[C@@H](O)[C@H](O)[C@H]1O | inactive | – | –
36 | O=C(/C=C/c1ccccc1)OC[C@]12O[C@H]1[C@@H](O)[C@@H]1C=CO[C@@H](O[C@@H]3O[C@H](CO)[C@@H](O)[C@H](O)[C@H]3O)[C@@H]12 | inactive | – | –
37 | O=S(=O)(c1ccccc1)c1cnc2c(N3CCNCC3)cccc2c1 | – | – | 0.14%
38 | COc1c(/C=C/C(C)(C)O)ccc2c1C(=O)OCc1cc(C)cc(O)c1O2 | – | – | -23.3%
39 | C=C(C(=O)OC)C1C(O)CC2(C)C(O)CCC(=O)C2C1O (centres undefined) | – | – | 2.14%

Reference: PubChem BioAssay (NCATS)
